Only some compounds are listed: those with a hit (about 6.5% of all), similar ones and a draw of the others.
DPM-DC inhibit: S. pneumoniae DPM-DC inhibitors, primary screen, biochemical, PK/LDH-coupled NADH fluorescence; diphosphomevalonate decarboxylase (Streptococcus pneumoniae D39); AID 556, 2006; purified DPM-DC; actives 0.49% (n = 65,000); calls only at 10 µM;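 active = the 320 compounds with the highest percent inhibition in the single-dose primary screen, excluding strongly autofluorescent ones, cut at about 32% in these data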;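 also: kinetic rate of NADH fluorescence loss reporting ADP formed by the decarboxylase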
PMK inhibit: S. pneumoniae PMK inhibitors, primary screen, biochemical, mevalonate pathway, pilot trial included; phosphomevalonate kinase (Streptococcus pneumoniae D39); actives 0.49% (n = 65,000); AID 539, 2006; inhibition, % at 10 µM; purified PMK, PK/LDH-coupled NADH absorbance 340 nm;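 active = top-ranked compounds by inhibition in the single 10 µM screen, taking a fixed number of the strongest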;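 also: 0% = full reaction with DMSO carrier and 100% = background rate without enzyme reaction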
Abs 340nm: compound light absorbance at 340 nm, profiling panel, artefact control, biochemical, MLSMR library, data from PS, PMK, MK assays | compound absorbance at 340 nm, fold over control | fold change at 10 µM | 65,000 tested, under 10 active | AID 708, 2007;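 active = at 10 µM dose, initial 340 nm absorbance at least 2 fold that of control wells; inactive = change under 2 fold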;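 also: initial absorbance extrapolated from kinetic A340 decline of NADH oxidation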
Spn MK inh: S. pneumoniae MK inhibitors, primary screen, biochemical, PK/LDH-coupled NADH absorbance; purified MK, PK/LDH-coupled NADH absorbance 340 nm; inhibition, % at 10 µM; actives 0.48% (n = 65,000);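 active = ranked among the strongest by inhibition in the single 10 µM screen, a fixed top-ranked set picked for dose follow-up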
NADH enzymes: inhibitors of PK/LDH coupling enzymes, profiling panel, artefact control, biochemical, MLSMR library; AID 774, 2007; IC50, µM (highest dose often 10 µM), without a hit: at the highest dose inhibition; coupled PK/LDH NADH assays, four targets; actives 0.02% (n = 65,000);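 active = single-dose screening hits from any of four coupled enzyme assays that gave an IC50 when retested across doses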;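 also: the DPM-DC format reads NADH fluorescence rather than 340 nm absorbance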
Autofluor 339: intrinsic fluorescence of library compounds, ex339/em460 – biochemical, MLSMR library, data from DPM-DC assay, artefact control, profiling panel; compound autofluorescence, ex339/em460 nm, NADH buffer; stronger effect = higher value; 1 = no-compound wells, NADH background; fluorescence fold increase at 10 µM; actives 5.5% (n = 65,000); AID 709, 2007;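 active = at 10 µM, mean starting fluorescence two-fold or more over control wells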;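 also: signal is the first read of a kinetic run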
* = called active by the depositor; i = inactive; nt = no result given; + = active, no number.

SMILES	DPM-DC inhibit	PMK inhibit	Abs 340nm	Spn MK inh	NADH enzymes	Autofluor 339
COc1cc2c(cc1OC)C(c1ccc3c(c1)OCO3)C1=C(CC(C)(C)CC1=O)N2 (configuration not stated)	nt	17.0	1.09	5.0	11.0%	4.88*
Cc1cc(C(=O)NCc2ccccc2)c(=O)[nH]c1C	nt	17.0	1.14	9.0	13.0%	2.11*
N#Cc1nc(-c2ccco2)oc1NCc1ccco1	nt	13.0	1	12.0	5.0%	2.42*
CC(C)(C)NC(=O)c1sccc1C(=O)O	i	13.0	1.02	0.0	4.0%	1.14
CC(C)OCCCn1c(=S)[nH]c2cc3c(cc2c1=O)OCO3	i	9.0	1.07	6.0	5.0%	1.03
COc1ccc2c(c1)c(=O)oc1cc(OCC(=O)N3CCC(C)CC3)ccc12	nt	10.0	1.07	3.0	7.0%	3.51*
CCOC(=O)c1sc(NC(=O)c2ccc(Cl)s2)cc1C	nt	1.0	1.06	6.0	4.0%	2.13*
Cc1ccc2c(c1)c1c(n2CC(O)Cn2c(C)nc3ccccc32)C(=O)CCC1 (configuration not stated)	nt	21.0	1.06	11.0	16.0%	2.04*
CCOc1cccc(-c2nc(C(N)=O)c3[nH]c(=O)n(-c4cccc(Cl)c4)c3n2)c1O	i	5.0	1.03	4.0	3.0%	1.03
O=C(N1CCC(O)(c2cccnc2)CC1)C12CC3CC(CC(C3)C1)C2	i	6.0	1.04	0.0	2.0%	1.24
CCOC(=O)c1cc2c(ccn2C)n1CC(=O)N1CCN(c2ccccc2OC)CC1	i	11.0	1.04	8.0	6.0%	1.18
Cc1ccc(-c2cc(C(=O)N3CCOCC3)c3ccccc3n2)cc1	nt	1.0	1.1	0.0	1.0%	2.09*
CCN(CC)c1ccc(NC(=O)COc2ccc(C)cc2)cc1	i	4.0	1.02	0.0	1.0%	1.07
Cc1oc2cc(O)ccc2c(=O)c1Oc1ccccc1	nt	0.0	1.12	5.0	3.0%	2.25*
CCOC(=O)c1c(NC(=O)c2ccn(CC)n2)sc2c1CCCC2	nt	0.0	1.04	4.0	13.0%	2.67*
CCOc1ccc(N2CC(C(=O)OC)CC2=O)cc1 (configuration not stated)	+	0.0	1.05	8.0	16.0%	0.58
CCOC(=O)N1CCN(C(=O)CN2C(=O)COc3ccc(C(C)(C)C)cc32)CC1	i	19.0	1.01	7.0	9.0%	1.03
CNC(=O)c1cc2c(=O)n3cc(C)ccc3nc2n(Cc2ccco2)c1=N	i	3.0	1.01	3.0	4.0%	2.04*
COC(=O)C1=CN(C2CC2)C=C(C(=O)OC)C1c1ccccc1OC	nt	8.0	1.02	4.0	6.0%	3.78*
COc1ccc(-c2cc(C(F)(F)F)nc(SCC(N)=O)n2)cc1	nt	13.0	1.08	9.0	11.0%	3.69*
O=[n+]1cc(-c2cc3ccccc3o2)n([O-])c2c1CCCC2	i	13.0	1.18	12.0	16.0%	2.88*
CCOc1ccc(Nc2oc(-c3ccco3)nc2C#N)cc1	i	0.0	1.08	9.0	3.0%	1.31
Cc1ccc(-c2cc(-c3ccccc3)c(C#N)c(N)n2)o1	nt	17.0	0.99	18.0	18.0%	5.07*
CCC(=O)N(CCc1ccccc1C)Cc1cc2cc3c(cc2[nH]c1=O)OCO3	nt	13.0	1.12	9.0	11.0%	3.81*
CS(=O)(=O)c1sc2nc(-c3cccs3)cc(-c3ccccc3)c2c1N	i	7.0	1.03	0.0	2.0%	3.77*
SMILES	DPM-DC inhibit	PMK inhibit	Abs 340nm	Spn MK inh	NADH enzymes	Autofluor 339
Cc1ccc(OCC(=O)O)c(-n2nc3ccccc3n2)c1	i	12.0	1.04	7.0	8.0%	1.21
CCOC(=O)c1sc2nc(NC(=O)C3CC3)sc2c1C	i	0.0	1.11	3.0	8.0%	2.01*
CCC(=O)N(CCO)Cc1cc2ccc(C)c(C)c2[nH]c1=O	i	12.0	1.07	10.0	10.0%	1.59
CC1(C)CC(=O)c2cc(OCC(=O)NCc3cccnc3)ccc2O1	nt	7.0	1.02	0.0	4.0%	5.14*
COc1ccccc1-n1c(=O)[nH]c2c(C(N)=O)nc(C3CCCCC3)nc21	i	4.0	1.04	9.0	11.0%	1.77
Oc1cnc2ccccc2c1CN1CCOCC1	i	0.0	1	0.0	4.0%	1.92
CCOC(=O)c1nn(-c2cc(C(=O)OC)cc(C(=O)OC)c2)cc1O	i	16.0	1.02	16.0	11.0%	0.97
O=C(Nc1nc2ccccc2[nH]1)c1ccc(F)cc1	i	12.0	1.03	6.0	7.0%	0.99
CC1(C)CC(=O)c2c(-c3cccs3)n[nH]c2C1	i	25.0	1.02	1.0	17.0%	1.73
O=C(Cc1cn2ccsc2n1)OCc1ccccc1	i	13.0	0.98	8.0	7.0%	1.01
CN1CCN(C(=O)CSc2nc(-c3cccs3)cc(-c3cccs3)c2C#N)CC1	i	0.0	1.12	7.0	6.0%	2.84*
COC(=O)C1=C(C)NC2=C(C(=O)CCC2)C1c1cccc(C)n1 (configuration not stated)	nt	7.0	1.01	11.0	9.0%	3.95*
CCOC(=O)c1c(C)[nH]c(C(=O)Cn2nnc(-c3ccc(Cl)cc3)n2)c1C	i	0.0	1.04	4.0	1.0%	1.03
COCCCNC(=O)CCC(=O)Nc1ccc2nc(N3CCOCC3)cc(C)c2c1	nt	8.0	1.06	9.0	9.0%	4.72*
CCn1c(SCC(=O)Nc2ccc(Cl)cc2)nnc1C1CC1	i	58.0*	0.99	4.0	9.0%	1.03
CCOC(=O)c1nn(-c2ccccc2C)c(=O)c(C#N)c1C	i	9.0	1.05	2.0	4.0%	1.13
COC(=O)c1ccc(-c2cc(C(=O)O)c3cc4c(cc3n2)OCCO4)cc1	nt	15.0	1.17	3.0	9.0%	4.89*
CN(C)c1ccc(-c2nn3c(-c4ccc(Cl)cc4)nnc3s2)cc1	i	0.0	1.03	2.0	1.0%	1.34
COc1cccc(CNC(=O)C2CCN(c3cnccn3)CC2)c1	i	15.0	1.01	15.0	4.0%	1.27
CSc1nc2nc(-c3ccccc3)cc(C(F)(F)F)n2n1	nt	3.0	1.17	2.0	3.0%	3.83*
COc1ccc(-c2nc(N)n(C(C)=O)n2)cc1	i	9.0	1.05	2.0	4.0%	1.12
CCCCN(CCCC)CCCOC(=O)c1ccc(N)cc1	i	7.0	0.99	7.0	1.0%	1.03
